# PABP polyA inh: PABP poly(A) RNA binding inhibitors, primary screen, biochemical, fluorescence polarization, uHTS | inhibition, % at 35 µM | hit rate 1% among 290,000 | Polyadenylate-binding protein 1 (Homo sapiens), P11940;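 also: calls also rest on retests at 20 µM and on dose response follow-up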
# eIF4H FP inh: human eIF4H binding inhibitors, primary screen, translation initiation inhibitor project, biochemical, uHTS, fluorescence polarization; inhibition, % at 35 µM; Eukaryotic translation initiation factor 4H (Homo sapiens), Q15056; eIF4H fluorescence polarization binding assay; hit rate 0.94% among 290,000;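 also: calls also rest on retests at 20 µM and on dose response follow-up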
# PABP1 MLLE inh: inhibitors of PABP1 MLLE–PAM2 peptide binding, primary screen, biochemical, fluorescence polarization, FITC-PAM2, GST-MLLE | hit rate 0.36% among 360,000 | inhibition, % at 20 µM | Polyadenylate-binding protein 1 (Homo sapiens), P11940; in the data active = inhibition above about 35%, passing the limit was not always enough;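 also: plate controls were DMSO wells with GST-MLLE for no effect and wells lacking GST-MLLE protein for full effect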
# PERK inh: block of dimerizer-induced PERK translation repression, primary screen, PERK inhibitor project, CHO PERK-DD cells, SEAP luminescence, HTS. Eukaryotic translation initiation factor 2-alpha kinase 3 (Homo sapiens), Q9NZJ5. CHO PERK-DD fusion, SEAP luminescence translation reporter. inhibition, % at 5.6 µM. hit rate 0.17% among 220,000;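 active = inhibition above the mean inhibition of all tested compounds plus 3 SD, set separately per screening campaign, cut at about 2.9% in these data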;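 also: PERK kinase domain activated by AP20187 dimerizer at 100 nM; 0% = DMSO with dimerizer and 100% = rapamycin at 8.4 µM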
# eIF4E 4G PPI: eIF4E–eIF4G protein interaction inhibitors, primary screen, biochemical, uHTS, TR-FRET, eIF4GI fragment; Eukaryotic translation initiation factor 4E (Mus musculus) + Eukaryotic translation …; TR-FRET eIF4E-eIF4GI(517-606) binding, 2 h; inhibition, % at 21.7 µM; hit rate 0.37% among 220,000;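 active = inhibition above about 30%, limit read from the data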;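 also: 0% = full FRET control wells and 100% = background wells lacking eIF4GI fragment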
# Active calls of the source: *; u = inconclusive; x = no result given; + = active, no number; [ ] = another dose, or the depositor's remark. This is a sample that favours compounds with a hit; in the whole collection about 1.6% have one here. Unless noted, no rule for the calls is given here.
SMILES,PABP polyA inh,eIF4H FP inh,PABP1 MLLE inh,PERK inh,eIF4E 4G PPI
COc1cc2c(C#N)c(N3CCOCC3)nc(N)c2c(N)n1,-10,-2,19,0,-1
COc1cccc(-c2nc(-c3ccccc3)nc(N3CCN(C)CC3)c2C#N)c1,59,+,1,0,-6
COc1cc(/C=N/NC(=O)c2cc(O)cc(O)c2)ccc1OC(=O)c1ccccc1,94*,81*,-5,x,x
O=C1C=C(c2cc3ccccc3s2)C[C@@H](c2ccc3c(c2)OCO3)C1,x,x,-12,x,x
COc1ccccc1NC(=O)CCN1CC(C)OC(C)C1 (stereo not drawn),+,93,2,-1,0
CCOc1ccc(CCNC(=O)Cn2c(=O)oc3ccccc32)cc1OCC,-12,-3,-2,-1,1
Cc1cc2ccccc2n1CCNC(=O)c1ccc(Br)o1,52*,59*,43*,1,-1
CCC(=O)N1CCc2cc(Br)c(S(=O)(=O)CCC(=O)NCCOC)cc21,x,x,8,x,x
COc1ccc(NC(=O)CSc2ccccc2)cn1,14,38,42*,2,1
CC(O/N=C\c1ccccc1O)C(=O)Nc1ccccc1C(=O)N1CCOCC1 (stereo not drawn),1,1,6,-1,0
O=S(=O)(c1ccc(F)cc1)N1CCN(C(=S)NC2CC2)CC1,x,x,-86,x,x
O=C(CN1C(=O)NC2(CCc3ccccc32)C1=O)NCC(F)(F)F (stereo not drawn),0,-10,7,x,x
Cc1ccc(NC(=O)CSC(N)=O)cc1Cl,0,-2,41*,0,4
Cc1oc2c(C)c(O)ccc2c(=O)c1-c1nncn1-c1ccccc1,22*,u,-48,-1,-4
Cc1cccc(NS(=O)(=O)c2ccc3[nH]c(=O)oc3c2)c1C,x,x,-7,x,x
O=C(O)c1ccc(N2C(=O)CC(SC(=NCc3ccc4c(c3)OCO4)Nc3ccccc3)C2=O)cc1 (stereo not drawn),-10,-3,-19,0,92*
CN(Cc1ccc2c(c1)CCCN2C)C(=O)[C@H]1O[C@@H](n2ccc(=O)[nH]c2=O)[C@H](O)[C@@H]1O,x,x,47*,x,x
CC(C)c1ccc(C(=O)NCc2ccc(Cl)cc2)cc1,0,-4,15,1,31*[fluorescence artefact?]
CC(C)(C)c1[nH]nc2c1C(c1ccc(OC(=O)c3ccco3)cc1)C(C#N)=C(N)O2 (stereo not drawn),1,4,-3,-1,43*
O=C(/C=C/c1ccco1)Nc1ccccc1C(=O)Nc1cccc(C(=O)O)c1,36*,u,4,1,3
COc1ccccc1NC(=O)c1ccc(NC(=O)c2cc3c(s2)CCC3)cc1,25,-7,-3,0,41*
Nc1[nH]c(=O)[nH]c(=O)c1N=Cc1ccccc1,x,x,68*,x,x
O=C(CSc1nc2ccccc2c(=O)n1CCCN1CCOCC1)Nc1ccc(F)c(Cl)c1,x,x,-1,x,x
Oc1cc(O)c2c(c1)O[C@H](c1ccc(O)c(O)c1)[C@H](O)C2,5,14,-6,x,x
O=c1[nH]c2ccccc2nc1Cc1ccc(Cl)cc1,-6,-5,-10,x,x
SMILES,PABP polyA inh,eIF4H FP inh,PABP1 MLLE inh,PERK inh,eIF4E 4G PPI
CN1CCN(c2ccc(CNC(=O)c3cc4ccccc4o3)cc2)CC1,-9,-10,18,-1,2
CC(C)C1=CC2=CCC3C(C)(C(=O)O)CCCC3(C)C2CC1 (stereo not drawn) (tested in a mixture with another compound),-3,1,x,x,x
COc1ccc(C(CNC(=O)CNS(=O)(=O)c2ccc(NC(C)=O)cc2)N2CCOCC2)cc1 (stereo not drawn),x,x,22,x,x
O=C(CCSc1nnnn1-c1ccccc1)N1CCOCC1,0,4,-7,-1,2
CCN(CC)c1ccc(N/C(N)=N/c2nc(C(F)(F)F)cc(=O)[nH]2)cc1,79*,+,-5,1,3
Cc1ccc(C(=O)NCCOC23CC4CC(CC(C4)C2)C3)cc1,0,-6,0,-1,-4
COc1ccc(C(=O)CSc2ccc(-c3ccco3)nn2)cc1,-12,86,18,0,2
CC(c1ccccc1)N1CCc2[nH]c(=S)[nH]c(=O)c2C1 (stereo not drawn),2,4,39*,1,-1
O=C(CNCc1ccncc1)Nc1cc(S(=O)(=O)N2CCCCC2)ccc1Cl,8,104*,-40,0,-1
O=C(O)/C=C/c1cccnc1,13,4,14,0,-1
COc1ccc(-c2nc(SCC(=O)NC3CCCCC3)n[nH]2)cc1,-2,-10,-9,x,x
C[n+]1cccc2ccc3c(c21)OC(N)=C(C#N)C3c1ccccc1 (stereo not drawn),31,12,-107,1,94*
C[n+]1ccccc1/C=N/O,-3,0,2,1,-2
Cc1cc(C)nc(Nc2nc(=O)c3ccccc3s2)n1,4,7,38*,0,-1
COCCN(C(=O)CCCc1nc2ccccc2s1)c1c(N)n(CC(C)C)c(=O)[nH]c1=O,x,x,14,x,x
CCCCCC(=O)NC(NC(=S)Nc1ccc(S(N)(=O)=O)cc1)C(Cl)(Cl)Cl (stereo not drawn),35*,61*,20,2,2
COc1ccccc1NNC(=O)c1cc(C(C)(C)C)nn1Cc1ccccc1,5,-16,1,1,4
CC1CCc2nn(CC(=O)N3CCCCCC3)cc2C1 (stereo not drawn),-5,-4,-2,-1,77*[fluorescence artefact?]
O=C(NCCN1CCCOC1=O)C(=O)NCCN1CCCOC1=O,-5,8,18,2,-2
O=C1N2CCSC2=NC1(Nc1ccccn1)C(F)(F)F (stereo not drawn),-6,-6,29,1,-4
O=C(O)c1ccc(N/N=C/c2cc3c(cc2[N+](=O)[O-])OCO3)cc1,x,x,26,0,2
Cc1ccc(S(=O)(=O)N(C)C)cc1NC(=S)NNC(=O)C(N)=O,61*,9,-28,1,-2
COc1ccccc1CNc1nc(-c2cc(C)n(C)c2C)cs1,40,u,-54,1,47*
Cc1ccc(C(=O)OCC(=O)Nc2cc(C(C)(C)C)no2)c(C)c1,x,x,15,x,x
O=C(CN1C(=O)c2ccccc2S1(=O)=O)Nc1ncc(Cl)cc1Cl,x,x,49*,x,x
COc1cccc(-n2c(O)c(C=NCc3ccccn3)c3ccccc3c2=O)c1,-9,-1,-8,-3,4
O=C(C(=O)c1ccc(O)c(O)c1)c1ccc(O)c(O)c1,x,x,-17,x,x

# Compound activity as filed in PubChem BioAssay.
